In the supplement of paper PMC11732987, “Enantioselective OTUD7B fragment discovery through chemoproteomics screening and high-throughput optimisation” (Communications Chemistry, 2025):

Key:
Test in all cases: log2 ratio of Biotin-Ahx-Ub-VS probe labelling (fragment/DMSO); higher = less target engagement (more negative = stronger competition), active = hit call of the paper (q ≤ 0.05, log2 ratio ≤ -1)
Settings in all cases: compound concentration: 200 uM; treatment time: 3 h
ALG13 = biological target: T1, ALG13 (UniProt Q9NP73)
T1 sequence (whole entry): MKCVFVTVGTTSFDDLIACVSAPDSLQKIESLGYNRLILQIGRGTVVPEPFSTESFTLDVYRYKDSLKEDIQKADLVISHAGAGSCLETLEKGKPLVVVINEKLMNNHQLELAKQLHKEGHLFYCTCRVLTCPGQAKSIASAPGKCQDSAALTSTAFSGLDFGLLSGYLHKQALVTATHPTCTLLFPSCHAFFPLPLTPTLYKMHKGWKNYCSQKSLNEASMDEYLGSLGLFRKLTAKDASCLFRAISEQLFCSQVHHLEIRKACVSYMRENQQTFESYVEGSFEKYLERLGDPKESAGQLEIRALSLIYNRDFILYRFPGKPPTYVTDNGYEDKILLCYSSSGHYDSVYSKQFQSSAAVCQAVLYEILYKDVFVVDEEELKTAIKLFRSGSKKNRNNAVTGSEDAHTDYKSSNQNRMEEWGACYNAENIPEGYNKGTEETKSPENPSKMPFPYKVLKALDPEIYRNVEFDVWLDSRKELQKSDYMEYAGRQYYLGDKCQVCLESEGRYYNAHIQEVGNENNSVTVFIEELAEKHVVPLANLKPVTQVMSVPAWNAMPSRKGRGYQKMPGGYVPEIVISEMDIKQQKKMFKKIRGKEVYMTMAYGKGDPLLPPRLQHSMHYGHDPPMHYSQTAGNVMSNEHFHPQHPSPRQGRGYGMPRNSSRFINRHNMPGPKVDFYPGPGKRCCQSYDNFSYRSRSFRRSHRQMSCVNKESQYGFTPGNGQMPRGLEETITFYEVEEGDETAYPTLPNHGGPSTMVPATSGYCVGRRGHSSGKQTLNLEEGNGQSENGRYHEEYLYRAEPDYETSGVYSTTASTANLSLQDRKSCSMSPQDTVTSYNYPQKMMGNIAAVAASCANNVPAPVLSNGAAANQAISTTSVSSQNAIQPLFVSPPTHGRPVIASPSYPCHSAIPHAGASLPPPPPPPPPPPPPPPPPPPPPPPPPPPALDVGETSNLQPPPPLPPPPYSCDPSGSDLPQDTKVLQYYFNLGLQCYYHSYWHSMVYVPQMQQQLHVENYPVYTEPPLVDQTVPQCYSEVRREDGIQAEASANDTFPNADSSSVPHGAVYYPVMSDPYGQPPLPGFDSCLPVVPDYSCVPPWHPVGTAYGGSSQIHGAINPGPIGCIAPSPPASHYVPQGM
Method in brief: (§1)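 Values give the average log2 ratio of fragment to vehicle, assessed by unpaired t-test on global-median-normalised Spectronaut label-free quantities. Proteins needed ≥2 unique peptides. HEK293T lysate (495 µg per sample) was treated in triplicate with fragment at 200 µM or vehicle for 3 h and then with Biotin-Ahx-Ub-VS at 0.5 µM final for 1 h. Labelled DUBs were NeutrAvidin-enriched, digested and run by diaPASEF LC-MS/MS.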

ATXN3 = ATXN3 (UniProt P54252)
Method in brief: as §1

BAP1 = biological target: T2, BAP1 (UniProt Q92560)
T2 sequence (whole entry): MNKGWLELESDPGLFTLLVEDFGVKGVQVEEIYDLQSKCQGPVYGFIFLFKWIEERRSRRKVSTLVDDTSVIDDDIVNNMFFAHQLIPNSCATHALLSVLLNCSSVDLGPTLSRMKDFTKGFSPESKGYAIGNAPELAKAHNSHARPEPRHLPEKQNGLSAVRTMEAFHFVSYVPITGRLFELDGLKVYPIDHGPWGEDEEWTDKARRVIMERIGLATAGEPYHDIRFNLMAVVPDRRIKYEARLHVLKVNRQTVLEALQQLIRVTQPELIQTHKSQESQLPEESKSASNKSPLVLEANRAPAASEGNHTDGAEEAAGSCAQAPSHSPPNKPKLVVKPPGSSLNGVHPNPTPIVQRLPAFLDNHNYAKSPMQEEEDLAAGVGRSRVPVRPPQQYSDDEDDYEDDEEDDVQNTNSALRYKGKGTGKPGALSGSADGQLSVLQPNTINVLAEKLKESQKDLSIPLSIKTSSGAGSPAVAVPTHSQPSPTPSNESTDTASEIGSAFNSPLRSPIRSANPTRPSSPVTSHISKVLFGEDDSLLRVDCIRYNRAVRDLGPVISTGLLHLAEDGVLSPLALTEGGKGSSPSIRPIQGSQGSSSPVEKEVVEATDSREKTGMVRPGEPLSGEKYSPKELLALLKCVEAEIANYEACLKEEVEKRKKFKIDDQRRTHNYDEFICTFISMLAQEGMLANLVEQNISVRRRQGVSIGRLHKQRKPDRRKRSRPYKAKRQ
Method in brief: as §1

EIF3F = EIF3F (UniProt O00303)
Method in brief: as §1

EIF3H = EIF3H (UniProt O15372)
Method in brief: as §1

FAM105A = biological target: T3, FAM105A (UniProt Q9NUU6)
T3 sequence (whole entry): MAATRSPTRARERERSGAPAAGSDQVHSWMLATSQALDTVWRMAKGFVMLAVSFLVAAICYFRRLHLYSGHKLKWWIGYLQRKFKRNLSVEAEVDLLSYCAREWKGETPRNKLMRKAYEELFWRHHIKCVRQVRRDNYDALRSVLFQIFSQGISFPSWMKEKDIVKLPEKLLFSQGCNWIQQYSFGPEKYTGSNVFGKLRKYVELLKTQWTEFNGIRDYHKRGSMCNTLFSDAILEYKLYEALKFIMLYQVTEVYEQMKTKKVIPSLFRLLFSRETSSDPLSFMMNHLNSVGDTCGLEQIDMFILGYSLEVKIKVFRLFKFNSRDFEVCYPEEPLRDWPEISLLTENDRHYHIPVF
Method in brief: as §1

OTUB1 = OTUB1 (UniProt Q96FW1)
Method in brief: as §1

OTUD4 = biological target: T4, OTUD4 (UniProt Q01804)
T4 sequence (whole entry): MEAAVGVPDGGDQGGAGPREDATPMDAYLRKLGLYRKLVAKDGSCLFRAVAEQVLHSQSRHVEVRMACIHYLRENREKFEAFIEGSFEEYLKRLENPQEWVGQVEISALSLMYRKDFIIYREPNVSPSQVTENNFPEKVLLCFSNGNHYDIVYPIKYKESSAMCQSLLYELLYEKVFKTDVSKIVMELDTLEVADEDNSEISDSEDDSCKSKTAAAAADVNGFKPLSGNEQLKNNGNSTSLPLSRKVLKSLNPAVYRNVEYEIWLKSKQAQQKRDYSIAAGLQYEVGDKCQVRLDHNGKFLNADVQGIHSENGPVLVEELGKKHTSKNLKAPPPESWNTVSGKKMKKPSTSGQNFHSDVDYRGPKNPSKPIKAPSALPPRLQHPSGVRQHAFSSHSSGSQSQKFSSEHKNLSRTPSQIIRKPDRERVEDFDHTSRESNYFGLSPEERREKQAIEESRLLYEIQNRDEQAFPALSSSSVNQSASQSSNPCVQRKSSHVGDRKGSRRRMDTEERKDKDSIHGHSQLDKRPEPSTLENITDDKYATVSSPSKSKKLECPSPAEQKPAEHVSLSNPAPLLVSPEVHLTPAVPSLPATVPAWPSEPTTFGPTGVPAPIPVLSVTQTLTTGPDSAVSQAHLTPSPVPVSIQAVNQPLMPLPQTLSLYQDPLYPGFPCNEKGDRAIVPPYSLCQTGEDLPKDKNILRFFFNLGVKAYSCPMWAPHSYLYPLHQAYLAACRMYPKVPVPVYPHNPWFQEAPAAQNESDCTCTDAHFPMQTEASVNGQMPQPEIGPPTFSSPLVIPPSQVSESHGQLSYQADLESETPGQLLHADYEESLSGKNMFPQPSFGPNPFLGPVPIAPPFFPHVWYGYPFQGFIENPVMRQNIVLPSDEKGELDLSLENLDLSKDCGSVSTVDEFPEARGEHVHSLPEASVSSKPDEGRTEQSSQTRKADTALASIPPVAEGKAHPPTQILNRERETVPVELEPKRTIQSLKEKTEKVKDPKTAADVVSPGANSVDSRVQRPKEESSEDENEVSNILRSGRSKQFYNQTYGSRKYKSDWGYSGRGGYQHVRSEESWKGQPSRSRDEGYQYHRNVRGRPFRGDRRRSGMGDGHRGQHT
Method in brief: as §1

OTUD5 = biological target: T5, OTUD5 (UniProt Q96G74)
T5 sequence (whole entry): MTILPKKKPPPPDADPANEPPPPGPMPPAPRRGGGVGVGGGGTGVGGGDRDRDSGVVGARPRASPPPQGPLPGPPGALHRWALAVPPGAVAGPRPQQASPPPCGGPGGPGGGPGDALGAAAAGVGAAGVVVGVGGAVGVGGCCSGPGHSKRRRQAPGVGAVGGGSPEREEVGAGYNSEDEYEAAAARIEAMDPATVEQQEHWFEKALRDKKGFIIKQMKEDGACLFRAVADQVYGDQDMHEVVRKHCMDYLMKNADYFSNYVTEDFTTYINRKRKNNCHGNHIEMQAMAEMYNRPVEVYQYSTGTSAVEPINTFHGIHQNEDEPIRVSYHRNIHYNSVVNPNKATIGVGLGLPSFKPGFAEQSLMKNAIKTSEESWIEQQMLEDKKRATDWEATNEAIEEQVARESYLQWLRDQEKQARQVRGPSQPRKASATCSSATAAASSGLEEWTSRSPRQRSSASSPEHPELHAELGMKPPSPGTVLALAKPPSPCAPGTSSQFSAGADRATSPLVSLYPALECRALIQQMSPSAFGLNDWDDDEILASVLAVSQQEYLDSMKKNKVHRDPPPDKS
Method in brief: as §1

Measured: log2 ratio of Biotin-Ahx-Ub-VS probe labelling

Chain of ATXN3 (P54252 whole entry): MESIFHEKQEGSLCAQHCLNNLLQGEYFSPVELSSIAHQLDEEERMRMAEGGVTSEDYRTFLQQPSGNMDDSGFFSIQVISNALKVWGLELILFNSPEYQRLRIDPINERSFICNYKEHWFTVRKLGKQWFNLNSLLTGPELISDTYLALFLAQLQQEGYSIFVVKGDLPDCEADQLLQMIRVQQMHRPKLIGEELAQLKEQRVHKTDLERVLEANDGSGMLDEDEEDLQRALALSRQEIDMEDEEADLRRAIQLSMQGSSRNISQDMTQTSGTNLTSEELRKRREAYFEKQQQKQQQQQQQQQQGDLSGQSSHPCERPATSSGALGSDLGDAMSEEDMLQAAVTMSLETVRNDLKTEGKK
Chain of OTUB1 (Q96FW1 whole entry): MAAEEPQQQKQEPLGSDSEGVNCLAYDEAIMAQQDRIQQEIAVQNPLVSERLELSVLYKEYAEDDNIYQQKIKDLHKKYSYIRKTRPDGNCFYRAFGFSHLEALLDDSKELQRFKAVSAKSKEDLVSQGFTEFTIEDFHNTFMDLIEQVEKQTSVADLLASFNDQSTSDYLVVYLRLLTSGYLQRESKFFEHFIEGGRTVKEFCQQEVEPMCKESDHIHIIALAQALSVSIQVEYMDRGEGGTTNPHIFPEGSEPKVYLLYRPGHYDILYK
Chain of EIF3F (O00303 whole entry): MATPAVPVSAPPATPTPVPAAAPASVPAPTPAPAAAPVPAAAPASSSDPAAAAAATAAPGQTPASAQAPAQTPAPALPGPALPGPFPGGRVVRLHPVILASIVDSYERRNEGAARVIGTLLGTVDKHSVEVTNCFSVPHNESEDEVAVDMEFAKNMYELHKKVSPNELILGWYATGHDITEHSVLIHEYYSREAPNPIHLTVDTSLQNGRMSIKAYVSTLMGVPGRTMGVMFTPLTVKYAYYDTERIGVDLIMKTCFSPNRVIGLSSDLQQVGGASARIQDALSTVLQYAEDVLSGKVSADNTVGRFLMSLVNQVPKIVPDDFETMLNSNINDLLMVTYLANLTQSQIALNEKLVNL
Chain of EIF3H (O15372 whole entry): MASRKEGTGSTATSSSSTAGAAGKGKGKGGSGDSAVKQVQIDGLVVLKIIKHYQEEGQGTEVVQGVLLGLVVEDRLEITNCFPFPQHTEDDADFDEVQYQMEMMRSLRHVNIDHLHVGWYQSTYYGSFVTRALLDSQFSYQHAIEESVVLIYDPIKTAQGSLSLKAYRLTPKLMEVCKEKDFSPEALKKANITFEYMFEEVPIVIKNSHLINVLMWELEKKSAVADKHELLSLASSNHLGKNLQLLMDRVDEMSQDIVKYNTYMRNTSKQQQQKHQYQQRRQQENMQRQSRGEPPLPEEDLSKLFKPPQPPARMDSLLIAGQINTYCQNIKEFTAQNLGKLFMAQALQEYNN

Cc1cc(C2CCCN2C(=O)CCl)nn1C.Cl (centres undefined)
inactive: ALG13 0.0249 | ATXN3 -0.374 | BAP1 -0.0558 | EIF3F -0.11 | EIF3H -0.0784 | FAM105A 0.201 | OTUB1 -0.0124 | OTUD4 -0.0857 | OTUD5 -0.157
